A selection: hits, their analogues and other compounds. The true share with any hit is near 14%.
Giardia FBPA inh = qHTS Assay for Inhibitors of Fructose-1,6-bisphosphate Aldolase from Giardia Lamblia. A8B2U2. purified Giardia FBPA. Potency, µM (series often up to 59.6 µM), for the others: at the top dose activity, negative = inhibition, most hits filed as inhibitors. 0.71% of 290,000 active. AID 2451, 2010; also: potency is read from the fitted curve at half-maximal effect; nearly all actives have a fitted effect of over 55% in size
Target sequence (A8B2U2 whole entry, looked up): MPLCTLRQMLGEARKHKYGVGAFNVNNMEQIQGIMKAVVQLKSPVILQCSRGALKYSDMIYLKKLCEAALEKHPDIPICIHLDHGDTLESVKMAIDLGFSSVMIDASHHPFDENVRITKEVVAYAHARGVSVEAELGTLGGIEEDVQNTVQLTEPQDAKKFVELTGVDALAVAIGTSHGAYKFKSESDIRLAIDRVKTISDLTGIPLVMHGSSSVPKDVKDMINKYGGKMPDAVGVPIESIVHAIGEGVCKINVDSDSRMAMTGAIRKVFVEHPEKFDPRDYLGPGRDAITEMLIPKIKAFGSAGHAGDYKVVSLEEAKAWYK
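Giardia FBPA (40 nM reagent) was preincubated 10 min at RT with compound (up to 57.5 uM final), then substrate plus GAPDH/TPI/NAD/arsenate coupling system with diaphorase/resazurin was added; resorufin fluorescence (525/598 nm) was read after 20 min.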
Sm TGR inh = qHTS Assay for the Inhibitors of Schistosoma Mansoni Peroxiredoxins; Potency, µM (highest dose often 114 µM), inactives show at the top dose activity change, negative = inhibition, hits mostly inhibitors; 3% of 360,000 active; Schistosoma mansoni thioredoxin glutathione reductase (TGR), Q962Y6; AID 485364, 2010; purified TGR, DTNB reduction, TNB absorbance 405 nm; also: potency is read from the fitted curve at half-maximal effect; nearly all actives have a fitted effect of over 60% in size
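Kinetic colorimetric format: TGR-catalysed, NADPH-driven DTNB reduction monitored via TNB absorbance. Enzyme dispensed at 20 nM; compound exposure 15 min at room temperature before reaction start.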
HCMV antiviral = qHTS Assay for inhibitors of the human cytomegalovirus (HCMV); HFF cells, HCMV-luciferase reporter, 72 h; stronger effect = lower value; activity change, negative = inhibition, % at 57.5 µM; 4.5% of 410,000 active; AID 1259415, 2018; in the data active = activity change below about -60%; inconclusive = no clear call, values can overlap the other calls; inactive = above about -39%
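Human foreskin fibroblasts infected with luciferase-reporter HCMV at MOI 1 PFU/cell, compounds at two doses. Luciferase measured 72 h post infection; normalized to buffer-only basal and Salinomycin (10uM) controls.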
Pf growth 48h = Primary qHTS for delayed death inhibitors of the malarial parasite plastid, 48 hour incubation. Potency, µM (highest dose often 28.7 µM), for inactives: at the top dose activity change, negative = inhibition, most hits filed as inhibitors. 5.9% of 310,000 active. P. falciparum luciferase growth in erythrocytes, 48 h; also: potency is read from the fitted curve at half-maximal effect
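Luminescence readout; reporter = integrated firefly luciferase in P. falciparum. RBC culture at 2% hematocrit, 0.1% parasitemia final, 37 C/5% CO2; decreased signal taken as growth inhibition.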
Pf growth 96h = Primary qHTS for delayed death inhibitors of the malarial parasite plastid, 96 hour incubation. 6.9% of 320,000 active. Potency, µM (doses to about 28.7 µM), without a hit: at the top dose activity change, negative = inhibition, hits mostly inhibitors. P. falciparum luciferase reporter growth, 96 h; also: potency is read from the fitted curve at half-maximal effect
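Parasite growth measured via integrated firefly luciferase reporter in P. falciparum. Infected erythrocytes at 2% hematocrit, 0.05% parasitemia final were treated 96 hours at 37 C under 5% CO2, and luminescence was read.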
* = called active by the depositor; ! = a repeat was not active; [ ] = remark or other dose. Unless noted, calls follow the shape of the dose curve; as a rule, active = well fitted curve in the direction sought with a large enough effect; inconclusive = small, poorly fitted or top-dose-only effect, or another doubt; inactive = no such curve, though single readings can be large; an effect the other way counts as inactive or inconclusive. % is scaled to controls: 0 for no effect and ±100 for the full control effect.

For CCC(C)Sc1cc(-c2nc3ccccn3c2NC2CCCCC2)ccc1OC (centres undefined) the results were Sm TGR inh 7%, HCMV antiviral -88*!, Pf growth 48h 4.1µM* and Pf growth 96h inconclusive.
`COc1ccccc1NC(=O)C1CCCN(S(=O)(=O)c2c(C)noc2C)C1` (centres undefined) gave Giardia FBPA inh 14%, Sm TGR inh -1%, HCMV antiviral -18, Pf growth 48h -26% and Pf growth 96h 4%.
Screening CC1=CC(=C2C(=O)c3ccccc3C2=O)C=C(C)N1Cc1ccco1 returned Giardia FBPA inh -14%, Sm TGR inh 40µM*, HCMV antiviral 78, Pf growth 48h 110% and Pf growth 96h inconclusive.
`COc1cccc(OCCCN2CCCCC2)c1` gave Giardia FBPA inh -1%, Sm TGR inh -2%, HCMV antiviral -6, Pf growth 48h 24% and Pf growth 96h -16%.
`COCC(C)NC(=O)CSc1nc2ccccc2n1CCc1ccccc1` (centres undefined) gave Giardia FBPA inh -3%, Sm TGR inh -3%, HCMV antiviral -13, Pf growth 48h -23% and Pf growth 96h 10µM*.
CCCOc1ccc(C2C(=O)N(C3CCCCCC3)CC(=O)N2C(C)C)cc1OC (centres undefined) was read as Sm TGR inh 10% and HCMV antiviral -22.
`CCC1CN2CCC1CC2[C@@H](NC(=S)Nc1cc(C(F)(F)F)cc(C(F)(F)F)c1)c1cccc2ccc(OC)cc12` (some centres undefined) gave Giardia FBPA inh -5%.
`CCCN(CC(=O)Nc1ccccc1C)C(=O)CCCNC(=O)c1ccc(Cl)cc1` gave Sm TGR inh -1%, HCMV antiviral -23, Pf growth 48h -1% and Pf growth 96h 77%.
C/C(=N/NC(=O)c1ccccn1)c1ccncc1 was read as Giardia FBPA inh -6%, Sm TGR inh 6%, HCMV antiviral 29, Pf growth 48h 48% and Pf growth 96h inconclusive.
`Cn1c(=O)c(C(=O)COC(=O)c2cc(-c3ccco3)nc3ccccc23)c(N)n(CC2CC2)c1=O` gave Giardia FBPA inh -24%, Sm TGR inh 3.5µM*, Pf growth 48h inconclusive and Pf growth 96h 8.3µM*.
Screening FC(F)(F)c1cc(Cl)c2nc(-c3ccccc3)c(Cc3ccccc3)n2c1 returned HCMV antiviral 38.
Screening Cc1ccc(CNc2ccc3c(c2)OCO3)c(C)c1 returned Giardia FBPA inh inconclusive, Sm TGR inh 40µM* and Pf growth 48h inconclusive.
`CC(=O)Nc1ccc(-c2cc(-c3ccc(NC(C)=O)cc3)nc(-c3ccc(NC(C)=O)cc3)n2)cc1` gave Giardia FBPA inh 5%, Sm TGR inh -3%, HCMV antiviral -3, Pf growth 48h -23% and Pf growth 96h inconclusive.
CN(C)S(=O)(=O)c1cc(NC(=O)C2=COCCO2)ccc1Cl was read as Sm TGR inh -2%, HCMV antiviral -5, Pf growth 48h -16% and Pf growth 96h 12µM*.
`Cc1cc(Nc2cc(Cl)cc(Cl)c2)nc(N)n1` gave Giardia FBPA inh -10%, Sm TGR inh 12%, HCMV antiviral -15, Pf growth 48h 1.9µM* and Pf growth 96h 2.3µM*.
`C=CCN1C(=O)NC(=O)/C(=C/C=C/c2ccccc2)C1=O` gave Giardia FBPA inh -10%, Sm TGR inh 10µM*, HCMV antiviral -112*, Pf growth 48h 19% and Pf growth 96h inconclusive.
S=C(Nc1ccccn1)Nc1ccccc1Cl was read as Giardia FBPA inh -20%, Sm TGR inh inconclusive, HCMV antiviral -83*, Pf growth 48h -2% and Pf growth 96h -24%.
For CC(C)(C)C(=O)Nc1sc2c(c1-c1nc3ccccc3[nH]1)CCCC2 the results were Giardia FBPA inh -3%, Sm TGR inh -32%, HCMV antiviral -107*, Pf growth 48h 9.3µM* and Pf growth 96h inconclusive.
For Cc1cc(Cl)ccc1OCC(=O)NNC(=O)c1cnccn1 the results were Giardia FBPA inh inconclusive, Sm TGR inh 12%, HCMV antiviral inconclusive, Pf growth 48h inconclusive and Pf growth 96h 8.3µM*.
Screening O=c1ccc(-c2ccc(S(=O)(=O)Nc3ccc(F)cc3)s2)n[nH]1 returned Sm TGR inh -8%, HCMV antiviral inconclusive, Pf growth 48h 27% and Pf growth 96h inconclusive.
Screening CC1CCc2cc(F)ccc2N1C(=O)CCl (centres undefined) returned Giardia FBPA inh -7%, Sm TGR inh 5.6µM*, Pf growth 48h inconclusive and Pf growth 96h inconclusive.
For Cn1c(=O)c2cc(C(=O)NCCCN3CCN(c4ccc(F)cc4)CC3)sc2c2ccccc21 the results were Sm TGR inh -20% and HCMV antiviral 21.
Screening CCn1c(C)c(C(C)=O)c(NCc2ccccc2)nc1=S returned Giardia FBPA inh -20%, Sm TGR inh -19%, HCMV antiviral -81*, Pf growth 48h inconclusive and Pf growth 96h -7%.
CC(C)(C)c1ccc(OCC(=O)N/N=C/c2cc(Br)ccc2OC(=O)c2ccco2)cc1 was read as Sm TGR inh 2%, HCMV antiviral 14, Pf growth 48h 2.1µM* and Pf growth 96h inconclusive.
COc1ccc(CNCc2cc3c(C(C)(C)C)nn(-c4ccccc4)c3[nH]c2=O)cc1 was read as Giardia FBPA inh -5%, Sm TGR inh 38%, HCMV antiviral -32 and Pf growth 48h 0.83µM*.
Screening O=C(CSc1ccc(-c2cccs2)nn1)Nc1cccc(F)c1 returned Sm TGR inh -4% and HCMV antiviral -29.
Cc1ccc(C(=O)OCC(=O)NCCN2C(=O)CSC2=O)cc1[N+](=O)[O-] was read as HCMV antiviral -3.
Cc1ccc(C(C(=O)NC(C)(C)C)N(CC2CCCO2)C(=O)c2csnn2)cc1 (centres undefined) was read as Giardia FBPA inh 4%, Sm TGR inh -8%, HCMV antiviral 0, Pf growth 48h inconclusive and Pf growth 96h 15%.
For COc1ccc(S(=O)(=O)n2nc(OC(=O)c3ccncc3)cc2N)cc1 the results were Giardia FBPA inh 1%, Sm TGR inh 5µM*, HCMV antiviral -22, Pf growth 48h 33% and Pf growth 96h 75%.
`COc1ccc(-c2csc(NC(CO)c3nc4ccccc4n3Cc3ccc(C)cc3)n2)cc1` (centres undefined) gave HCMV antiviral 4.
For O=C(NCc1cccnc1)Nc1ccc2c(c1)OCO2 the results were Giardia FBPA inh -5%, Sm TGR inh 7%, HCMV antiviral -26, Pf growth 48h 62% and Pf growth 96h inconclusive.
